Data published in the supplement of paper PMC12494721.
Structures can show the parent of a compound that is named as a salt.

system: Ruminococcus gnavus DSM 108212; test: growth (OD595) fold change vs plate DMSO controls (fold change (ratio)); higher = more growth; settings: incubation time: 27 h, anaerobic, 37 °C
Summary of the method: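 Growth is the fold change relative to the median of plate DMSO controls. Readings came from anaerobic mGAM cultures in 96-well plates grown for 27 h at 37 °C and read at 595 nm. They were blank-subtracted, corrected for compound background with 20 µM compound solutions in water, and converted to OD with a calibration factor of 5. Values are means of 2 biological replicates, and fold changes above 1.5 were set to NA.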

Compound	growth
CC(=O)Nc1ccc(O)cc1 [Acetaminophen] (20 µM)	0.921
C[C@H]1[C@H](NC(=O)/C(=N\OC(C)(C)C(=O)O)c2csc(N)n2)C(=O)N1S(=O)(=O)O [Aztreonam] (20 µM)	1.04
Nc1ccn([C@@H]2CS[C@H](CO)O2)c(=O)n1 [Lamivudine] (20 µM)	0.831
Cc1nnc(SCC2=C(C(=O)O)N3C(=O)[C@@H](NC(=O)Cn4cnnn4)[C@H]3SC2)s1 [Cefazolin sodium salt] (20 µM)	0.0483
CN(C)CCCN1c2ccccc2CCc2ccccc21 [Imipramine hydrochloride] (20 µM)	1.34
Clc1ccccc1CN1CCc2sccc2C1 [Ticlopidine hydrochloride] (20 µM)	1.18
COc1ccc(CCN(C)CCCC(C#N)(c2ccc(OC)c(OC)c2)C(C)C)cc1OC (centres undefined) [Verapamil hydrochloride] (20 µM)	1.01
Cc1cnc(NC(=O)C2=C(O)c3ccccc3S(=O)(=O)N2C)s1 [Meloxicam] (20 µM)	0.801
C=C[C@H]1CN2CC[C@H]1C[C@@H]2[C@@H](O)c1ccnc2ccc(OC)cc12 [Quinidine hydrochloride monohydrate] (20 µM)	0.981
C[C@H](CS)C(=O)N1CCC[C@H]1C(=O)O [Captopril] (20 µM)	0.851
CC(C)Cc1ccc([C@H](C)C(=O)O)cc1 [(S,+) Ibuprofen] (20 µM)	0.974
O=C(O)CCNC(=O)c1ccccc1 [Betamipron] (20 µM)	0.512
CCc1c2c(nc3ccc(OC(=O)N4CCC(N5CCCCC5)CC4)cc13)-c1cc3c(c(=O)n1C2)COC(=O)[C@]3(O)CC [Irinotecan hydrochloride trihydrate] (20 µM)	1.06
Nc1nc2c(ncn2COCCO)c(=O)[nH]1 [Acyclovir] (20 µM)	1.42
CCN(CC)CCNC(=O)c1ccc(N)cc1 [Procainamide hydrochloride] (20 µM)	0.827
O=C(O)c1cn(C2CC2)c2cc(N3CCNCC3)c(F)cc2c1=O [Ciprofloxacin hydrochloride monohydrate] (20 µM)	0.342
OC(c1cc(C(F)(F)F)nc2c(C(F)(F)F)cccc12)C1CCCCN1 (centres undefined) [Mefloquine hydrochloride] (20 µM)	1
CC[C@]12CCCN3CCc4c(n(c5ccccc45)[C@@](O)(C(=O)OC)C1)[C@@H]32 [Vincamine] (20 µM)	0.949
Cc1noc(NS(=O)(=O)c2ccc(N)cc2)c1C [Sulfisoxazole] (20 µM)	1.13
Cc1ccc(NC(=O)c2ccc(CN3CCN(C)CC3)cc2)cc1Nc1nccc(-c2cccnc2)n1 [Imatinib] (20 µM)	1.17
COc1cc2nc(N3CCN(C(=O)c4ccco4)CC3)nc(N)c2cc1OC [Prazosin hydrochloride] (20 µM)	0.986
CCOC(=O)C1=C(COCCN)NC(C)=C(C(=O)OC)C1c1ccccc1Cl (centres undefined) [Amlodipine] (20 µM)	1.1
CO/N=C(\C(=O)N[C@@H]1C(=O)N2C(C(=O)O)=C(C[N+]3(C)CCCC3)CS[C@H]12)c1csc(N)n1 [Cefepime hydrochloride] (20 µM)	0
CCn1cc(C(=O)O)c(=O)c2cc(F)c(N3CCN(C)CC3)cc21 [Pefloxacin] (20 µM)	1.13
CN(CCOc1ccc(NS(C)(=O)=O)cc1)CCc1ccc(NS(C)(=O)=O)cc1 [Dofetilide] (20 µM)	0.827
O=C1C(CC[S+]([O-])c2ccccc2)C(=O)N(c2ccccc2)N1c1ccccc1 (centres undefined) [Sulfinpyrazone] (20 µM)	1.06
CCOC(=O)C1=C(C)NC(C)=C(C(=O)OC)C1c1cccc(Cl)c1Cl (centres undefined) [Felodipine] (20 µM)	0.215
COc1c(N2C[C@@H]3CCCN[C@@H]3C2)c(F)cc2c(=O)c(C(=O)O)cn(C3CC3)c12 [Moxifloxacin] (20 µM)	0.00485
CCN1CCN(C(=O)N[C@@H](C(=O)N[C@@H]2C(=O)N3C(C(=O)O)=C(CSc4nnnn4C)CS[C@H]23)c2ccc(O)cc2)C(=O)C1=O [Cefoperazone dihydrate] (20 µM)	0.0225

system: Klebsiella aerogenes DSM 30053; test: fold change of Histamine concentration vs plate DMSO controls (fold change (ratio)); higher = more amine produced, active = hit call of the paper (significant change in both replicates, either direction); settings: incubation time: 27 h, anaerobic, 37 °C
Summary of the method: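 Amine values are fold changes relative to DMSO-only wells on the same plate. They derive from 27 h, 37 °C anaerobic mGAM cultures of four gut bacterial strains in 80 µL wells, dosed at 20 µM final, or 50 µM final for sweeteners. Extraction of the whole culture, LC–triple-quadrupole MS in dynamic MRM mode, external calibration curves and within-batch drift correction were used, with 2 biological replicates averaged.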

Compound	fold change of Histamine concentration
CC(=O)Nc1ccc(O)cc1 [Acetaminophen] (20 µM)	0.998 (inactive)
CC(C)(C)CC(C)(C)c1ccc(OCCOCC[N+](C)(C)Cc2ccccc2)cc1 [Benzethonium chloride] (20 µM)	1.07 (inactive)
C[C@H]1[C@H](NC(=O)/C(=N\OC(C)(C)C(=O)O)c2csc(N)n2)C(=O)N1S(=O)(=O)O [Aztreonam] (20 µM)	0.865 (inactive)
Nc1ccn([C@@H]2CS[C@H](CO)O2)c(=O)n1 [Lamivudine] (20 µM)	1.06 (inactive)
Cc1nnc(SCC2=C(C(=O)O)N3C(=O)[C@@H](NC(=O)Cn4cnnn4)[C@H]3SC2)s1 [Cefazolin sodium salt] (20 µM)	0.645 (inactive)
CN(C)CCCN1c2ccccc2CCc2ccccc21 [Imipramine hydrochloride] (20 µM)	0.866 (inactive)
Clc1ccccc1CN1CCc2sccc2C1 [Ticlopidine hydrochloride] (20 µM)	1.01 (inactive)
COc1ccc(CCN(C)CCCC(C#N)(c2ccc(OC)c(OC)c2)C(C)C)cc1OC (centres undefined) [Verapamil hydrochloride] (20 µM)	0.942 (inactive)
Cc1cnc(NC(=O)C2=C(O)c3ccccc3S(=O)(=O)N2C)s1 [Meloxicam] (20 µM)	1.03 (inactive)
C=C[C@H]1CN2CC[C@H]1C[C@@H]2[C@@H](O)c1ccnc2ccc(OC)cc12 [Quinidine hydrochloride monohydrate] (20 µM)	1.11 (inactive)
C[C@H](CS)C(=O)N1CCC[C@H]1C(=O)O [Captopril] (20 µM)	1.01 (inactive)
CC(C)Cc1ccc([C@H](C)C(=O)O)cc1 [(S,+) Ibuprofen] (20 µM)	0.925 (inactive)
O=C(O)CCNC(=O)c1ccccc1 [Betamipron] (20 µM)	1.02 (inactive)
CCc1c2c(nc3ccc(OC(=O)N4CCC(N5CCCCC5)CC4)cc13)-c1cc3c(c(=O)n1C2)COC(=O)[C@]3(O)CC [Irinotecan hydrochloride trihydrate] (20 µM)	1.03 (inactive)
Nc1nc2c(ncn2COCCO)c(=O)[nH]1 [Acyclovir] (20 µM)	1.02 (inactive)
Nc1ncn(C2OC(CO)C(O)C2O)c(=O)n1 (centres undefined) [Azacytidine-5] (20 µM)	1.03 (inactive)
CCN(CC)CCNC(=O)c1ccc(N)cc1 [Procainamide hydrochloride] (20 µM)	0.834 (inactive)
O=C(O)c1cn(C2CC2)c2cc(N3CCNCC3)c(F)cc2c1=O [Ciprofloxacin hydrochloride monohydrate] (20 µM)	0.0661 (active)

Compound	fold change of Histamine concentration
COc1cc(Cc2cnc(N)nc2N)cc(OC)c1OC [Trimethoprim] (20 µM)	0.522 (active)
O=C1C(=O)c2ccccc2C(O)=C1C1CCC(c2ccc(Cl)cc2)CC1 (centres undefined) [Atovaquone] (20 µM)	1.01 (inactive)
CC[C@]12CCCN3CCc4c(n(c5ccccc45)[C@@](O)(C(=O)OC)C1)[C@@H]32 [Vincamine] (20 µM)	1.01 (inactive)
Cc1noc(NS(=O)(=O)c2ccc(N)cc2)c1C [Sulfisoxazole] (20 µM)	1.07 (inactive)
Cc1ccc(NC(=O)c2ccc(CN3CCN(C)CC3)cc2)cc1Nc1nccc(-c2cccnc2)n1 [Imatinib] (20 µM)	1.01 (inactive)
COc1cc2nc(N3CCN(C(=O)c4ccco4)CC3)nc(N)c2cc1OC [Prazosin hydrochloride] (20 µM)	1.01 (inactive)
CCOC(=O)C1=C(COCCN)NC(C)=C(C(=O)OC)C1c1ccccc1Cl (centres undefined) [Amlodipine] (20 µM)	1.08 (inactive)
CN1[C@@H]2CC[C@H]1CC(OC(=O)C(O)c1ccccc1)C2 (mixture of isomers) [(R,S) Homatropine hydrobromide] (20 µM)	0.867 (inactive)
CO/N=C(\C(=O)N[C@@H]1C(=O)N2C(C(=O)O)=C(C[N+]3(C)CCCC3)CS[C@H]12)c1csc(N)n1 [Cefepime hydrochloride] (20 µM)	0.119 (active)
CCn1cc(C(=O)O)c(=O)c2cc(F)c(N3CCN(C)CC3)cc21 [Pefloxacin] (20 µM)	0.127 (active)
CN(CCOc1ccc(NS(C)(=O)=O)cc1)CCc1ccc(NS(C)(=O)=O)cc1 [Dofetilide] (20 µM)	1 (inactive)
O=C1C(CC[S+]([O-])c2ccccc2)C(=O)N(c2ccccc2)N1c1ccccc1 (centres undefined) [Sulfinpyrazone] (20 µM)	0.959 (inactive)
CCC(C)C(C(=O)OCC[N+](C)(CC)CC)c1ccccc1 (centres undefined) [Valethamate bromide] (20 µM)	1.03 (inactive)
CCOC(=O)C1=C(C)NC(C)=C(C(=O)OC)C1c1cccc(Cl)c1Cl (centres undefined) [Felodipine] (20 µM)	0.96 (inactive)
COc1c(N2C[C@@H]3CCCN[C@@H]3C2)c(F)cc2c(=O)c(C(=O)O)cn(C3CC3)c12 [Moxifloxacin] (20 µM)	0.256 (active)
C[C@H]1COc2c(N3CCN(C)CC3)c(F)cc3c(=O)c(C(=O)O)cn1c23 [Levofloxacin] (20 µM)	0.107 (active)
NC(=O)c1cc[n+](CC2=C(C(=O)O)N3C(=O)[C@@H](NC(=O)C(c4ccccc4)S(=O)(=O)[O-])[C@H]3SC2)cc1 (some centres undefined) [Cefsulodin Sodium Salt Hydrate] (20 µM)	1.03 (inactive)
